Outcome and Potency data for six compounds are collected here from PubChem BioAssay (NCATS).

A short description of test [1]: S16 Schwann cell viability assay (CellTiter-Glo assay) (AID 624031).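 Further: native untransfected S16 rat Schwann cells; cellular ATP luminescence as a viability measure; nearly all actives have a fitted effect of over 70% in size.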 The method, boiled down:
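Concentration-effect curves come from CellTiter-Glo luminescence of S16 rat Schwann cells after 24 h compound exposure. Each reading was normalized to DMSO wells (0%) and wells without cells, and curves were ranked by r2 and response magnitude.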

The test system of another test is 3D7. Kind of test: qHTS profiling for inhibitors of Plasmodium falciparum proliferation (AID 504749). Further: nearly all actives have a fitted effect of over 60% in size. Further: potency means the concentration at half of the fitted maximal effect. The note with it: P. falciparum in erythrocytes, SYBR Green DNA, 72 h; series mostly up to 12.8 µM. Put shortly: (§1)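 Quantitative HTS: compounds pinned into medium, infected erythrocytes added (0.3% parasitemia, 2.5% hematocrit), 72 h culture at 37 C under 5% CO2. Saponin/Triton lysis with SYBR Green I, overnight RT, then fluorescence read.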

The test system of another test is AS120. The test is described as above. The following applies: P. falciparum in erythrocytes, SYBR Green DNA, 72 h; series mostly up to 12.8 µM. The method, boiled down: as §1
Another test has as its system ATS189. The test is described as above. The following applies: P. falciparum in erythrocytes, SYBR Green DNA, 72 h; series mostly up to 12.8 µM. The method, boiled down: as §1
A further test concerns CP185. The description is as above. The note with it: P. falciparum in erythrocytes, SYBR Green DNA, 72 h; series mostly up to 12.8 µM. Put shortly:
as §1

The test system of another test is CP192. The test is described as above. The note with it: P. falciparum in erythrocytes, SYBR Green DNA, 72 h; series mostly up to 12.8 µM. The method, boiled down:
as §1

Another test has as its system CP252. Described as above. The following applies: P. falciparum in erythrocytes, SYBR Green DNA, 72 h; series mostly up to 12.8 µM. The method, boiled down:
as §1

Another test has as its system CP266. The description is as above. The following applies: P. falciparum in erythrocytes, SYBR Green DNA, 72 h; series mostly up to 12.8 µM. Put shortly:
as §1

The next test concerns CP268. The description is as above. The following applies: P. falciparum in erythrocytes, SYBR Green DNA, 72 h; series mostly up to 12.8 µM. The method, boiled down: as §1
A further test relates to CP286. The description is as above. The note with it: P. falciparum in erythrocytes, SYBR Green DNA, 72 h; series mostly up to 12.8 µM. The method, boiled down: as §1
Another test relates to CP297. Described as above. The following applies: P. falciparum in erythrocytes, SYBR Green DNA, 72 h; series mostly up to 12.8 µM. Put shortly: as §1
A further test concerns CP315. Described as above. The following applies: P. falciparum in erythrocytes, SYBR Green DNA, 72 h; series mostly up to 12.8 µM. Put shortly: as §1
For the next test, the system named is Dd2. The description is as above. The following applies: P. falciparum in erythrocytes, SYBR Green DNA, 72 h; series mostly up to 12.8 µM. The method, boiled down: as §1
Another test has as its system ECU. Described as above. The following applies: P. falciparum in erythrocytes, SYBR Green DNA, 72 h; series mostly up to 12.8 µM. Put shortly: as §1
Another test relates to HB3. The test is described as above. The note with it: P. falciparum in erythrocytes, SYBR Green DNA, 72 h; series mostly up to 12.8 µM. The method, boiled down: as §1
The next test concerns N140. The test is described as above. The note with it: P. falciparum in erythrocytes, SYBR Green DNA, 72 h; series mostly up to 12.8 µM. Put shortly:
as §1

A further test concerns PAD. The description is as above. The following applies: P. falciparum in erythrocytes, SYBR Green DNA, 72 h; series mostly up to 12.8 µM. Put shortly: as §1
A further test deals with PC15. Described as above. The following applies: P. falciparum in erythrocytes, SYBR Green DNA, 72 h; series mostly up to 12.8 µM. The method, boiled down: as §1
The next test deals with TAB113. The description is as above. The note with it: P. falciparum in erythrocytes, SYBR Green DNA, 72 h; series mostly up to 12.8 µM. Put shortly:
as §1

For another test, the system named is W2. Described as above. The note with it: P. falciparum in erythrocytes, SYBR Green DNA, 72 h; series mostly up to 12.8 µM. Put shortly: as §1

Inconclusive results are not listed. Active and inactive are the calls of the source. The call rests on the fitted dose curve; in most records, active means well fitted curve in the direction sought with a large enough effect; inconclusive means small, poorly fitted or top-dose-only effect, or another doubt; inactive means no such curve, though single readings can be large; an effect the other way counts as inactive or inconclusive.

For `CCCCC[C@H](O)/C=C\[C@H]1[C@H](C/C=C\CCCC(=O)O)[C@@H](O)C[C@H]1O` (tested in a mixture with another compound), the call in test [1] was inactive. Besides, the Potency result with 3D7, in the test on AS120, in the test on ATS189, in the test on CP185, in the test with CP192 and in the test with CP252 was “inactive” each time. In addition, the Potency result in the test on CP266, with CP268, in the test on CP286, in the test on CP297, with CP315 and in the test on Dd2 was “inactive” each time. In addition, the Potency entry with ECU, in the test on HB3, in the test with N140, in the test with PAD, in the test on PC15 and with TAB113 was “inactive” in each case. The Potency entry in the test with W2 is “inactive”.
Take `C1CCN2C[C@@H]3C[C@@H](CN4CCCC[C@H]34)[C@H]2C1`: in test [1], the outcome was inactive. For the same compound, the Potency result in the test with 3D7, in the test with AS120, in the test on ATS189, with CP185, in the test on CP192 and with CP252 was “inactive” in each case. Also, the Potency result with CP266, in the test on CP268, with CP286, with CP297, with CP315 and with Dd2 was “inactive” throughout. For the same compound, the Potency result with ECU, in the test on HB3, with N140, with PAD, with PC15 and in the test on TAB113 was “inactive” throughout.
On to `C=C1c2c(Cl)ccc(O)c2C(O)=C2C(=O)[C@@]3(O)C(O)=C(C(N)=O)C(=O)[C@@H](N(C)C)[C@@H]3[C@@H](O)[C@H]12`, for which, in [1], the outcome was inactive. For the same compound, the Potency result with AS120, with CP185, in the test on CP192, with CP252, with CP266 and in the test on CP268 was “inactive” throughout. For the same compound, the Potency entry in the test on CP297, in the test on CP315, in the test on N140, in the test on PAD and with PC15 was “inactive” throughout. The Potency in the test on Dd2 was 2.24 µM (active); in the test with W2, 6.42 µM (active).
For the compound `CC(C)(C)NC[C@@H](O)COc1ccccc1C1CCCC1`, the Potency was 3.98 µM (active) with AS120; 3.16 µM (active) in the test on ATS189; 3.16 µM (active) in the test on CP185; 6.42 µM (active) with CP192; 3.16 µM (active) in the test on CP252; 3.55 µM (active) in the test with CP286. In addition, the Potency in the test on CP297 was 7.21 µM (active); in the test on Dd2, 1.58 µM (active); in the test with ECU it was 3.55 µM (active); in the test on HB3, 3.16 µM (active); with N140, 3.16 µM (active); in the test with PAD it was 3.16 µM (active). Besides, the Potency in the test on PC15 was 2.51 µM (active); in the test with TAB113, 3.98 µM (active); in the test with W2 it was 0.572 µM (active).
With `C[C@H]1CS(=O)(=O)CCN1/N=C\c1ccc([N+](=O)[O-])o1`, the Potency result in the test with 3D7, in the test with AS120, in the test with ATS189, with CP185, with CP192 and with CP252 was “inactive” each time. Besides, the Potency entry in the test with CP266, with CP268, with CP286, with CP297, in the test with CP315 and with Dd2 was “inactive” throughout. Also, the Potency result in the test on ECU, in the test on HB3, in the test on N140, with PAD, in the test with PC15 and in the test on TAB113 was “inactive” in each case.
On to `CC(=C(CCOP(=O)(O)O)SC(=O)c1ccccc1)N(C=O)Cc1cnc(C)nc1N`, for which the result in test [1] was inactive. The Potency result with 3D7, in the test on AS120, with ATS189, in the test on CP185, in the test on CP192 and in the test with CP252 was “inactive” in each case. For the same compound, the Potency result with CP266, in the test with CP268, with CP286, in the test with CP297, in the test with CP315 and in the test on Dd2 was “inactive” throughout. Also, the Potency entry with ECU, in the test on HB3, in the test on N140, in the test with PAD, with PC15 and in the test on TAB113 was “inactive” each time. The Potency result with W2 is “inactive”.
